Consider 20 compounds from PubChem BioAssay (EPA / NIEHS).

The structures appear in SMILES notation. Values joined by “and” are separate entries in the source; they are usually repeats but may differ in a detail not shown here. Equal entries are not always repeated. Results filed as inconclusive are left out. Active and inactive are the calls of the source. The calls were made as follows: active = hit-call score of the fitted dose curve at least 0.9, where 1 is the maximum; inconclusive = response in the unintended direction; inactive = score below 0.9.

Test system in the first assay: not listed separately
Kind of assay: TOX21_p53_BLA_p3_viability: Viability Assessment in the Tox21 HCT-116 p53 Agonism Beta-lactamase Assay, Phase 3 (AID 2283593).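 Also: cells exposed to compound for 16 h before reading.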 An outline of the steps: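 HCT116 cells, 4000/well, dosed 5 h after plating by pin transfer (217-fold dilution from DMSO stock) and incubated 16 h at 37C, 5% CO2. Viability read as ATP luminescence with CellTiter-Glo after 30 min at room temperature.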
As for `CC(CO)(CO)CO`, the compound was classed as inactive.

Turning to `c1ccc2sc(SSc3nc4ccccc4s3)nc2c1`, the compound was classed as inactive.

For `O=C(Cl)c1cc(Cl)cc(Cl)c1`, the outcome was inactive.

With `O=C(O)C(=O)Cc1c[nH]c2ccccc12`, the result was inactive.

On to `CC(=O)NC(Cc1ccccc1)C(=O)O` (configuration not stated), for which the compound was classed as inactive.

For `O=C(CCCN1CCC(O)(c2cccc(C(F)(F)F)c2)CC1)c1ccc(F)cc1`, the call was inactive.

Consider `NCCCNCCSP(=O)(O)O`, for which the outcome was inactive.

With `CCCc1ccc(C(=O)O)cc1`, the compound was classed as inactive.

In the next assay the target is Cellular tumor antigen p53 (Homo sapiens) (UniProt P04637). Kind of assay: TOX21_p53_BLA_p3_ratio: Tox21 HCT-116 p53 Agonism Beta-lactamase Assay, Ratio, Phase 3 (AID 2283596). An outline of the steps: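 HCT116 p53-bla cells (4000/well) given compound in DMSO (217-fold dilution) after 5 h, incubated 16 h at 37C. CCF4-AM substrate 2 h at room temperature; 460/530 nm emission ratio, gain fitted against DMSO.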
Cellular tumor antigen p53 (Homo sapiens), sequence (P04637 whole entry, looked up): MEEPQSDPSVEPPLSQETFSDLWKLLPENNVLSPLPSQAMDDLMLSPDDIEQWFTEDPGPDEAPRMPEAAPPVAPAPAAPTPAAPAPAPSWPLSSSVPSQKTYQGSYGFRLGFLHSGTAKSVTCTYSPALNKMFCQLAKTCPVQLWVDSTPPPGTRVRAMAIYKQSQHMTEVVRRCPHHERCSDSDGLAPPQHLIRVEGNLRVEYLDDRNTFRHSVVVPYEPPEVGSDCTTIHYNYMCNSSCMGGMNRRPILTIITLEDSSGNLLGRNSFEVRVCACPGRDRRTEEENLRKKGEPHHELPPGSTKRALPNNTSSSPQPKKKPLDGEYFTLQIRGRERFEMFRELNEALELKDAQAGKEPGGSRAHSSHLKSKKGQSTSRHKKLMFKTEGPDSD
As for `NC(=O)c1cc[n+](CC2=C(C(=O)O)N3C(=O)[C@@H](NC(=O)[C@@H](c4ccccc4)S(=O)(=O)[O-])[C@H]3SC2)cc1`, the result was inactive.

For `CC(C)[C@@H](N)C(=O)O`, the result was inactive.

As a reminder, the AC50 is the concentration giving half of the maximal activity seen. In the case of `CCCCCCCCCCCCCCCCCCCCCC(=O)Nc1ccn([C@@H]2O[C@H](CO)[C@@H](O)[C@@H]2O)c(=O)n1`, the AC50 was 23 µM (active).

For `O=C(Cl)c1ccccc1[N+](=O)[O-]`, the result was inactive.

As to `CCN(CC)CCOCCOC(=O)C(CC)(CC)c1ccccc1`, the result was inactive.

In the case of `CC12CC3CC(C)(C1)CC(N)(C3)C2`, the result was inactive.

Regarding `c1ccc2sc(SSc3nc4ccccc4s3)nc2c1`, the result was inactive.

Take `CC(=O)c1ccc2c(c1)N(CCCN(C)C)c1ccccc1S2`: the outcome was inactive.

Take `CN(C)CCN(Cc1cccs1)c1ccccn1`: the result was inactive.

In the case of `O=C(Cl)c1cc(Cl)cc(Cl)c1`, the outcome was inactive.

As for `COc1ccccc1N1CCN(CCCNc2cc(=O)n(C)c(=O)n2C)CC1`, the outcome was inactive.

As for `CCN(Cc1ccncc1)C(=O)C(CO)c1ccccc1` (configuration not stated), the outcome was inactive.

`Nc1ccc2cc3ccc(N)cc3nc2c1`: the AC50 is 2.62 µM (active) and 5.87 µM (active).

Turning to `BrC/C=C/CBr`, the result was inactive.
